# In PubChem BioAssay (NCATS):
# Records with an inconclusive call do not appear. Where a call stands in place of a potency, no number is given. A number with no mark means an inactive call. Calls of active or inactive are those of the source. The call rests on the fitted dose curve; in most records, active means well fitted curve in the direction sought with a large enough effect; inconclusive means small, poorly fitted or top-dose-only effect, or another doubt; inactive means no such curve, though single readings can be large; an effect the other way counts as inactive or inconclusive.
# Columns and labels:
# [1] = system: Zika virus NS2B-NS3 protease; assay: Primary screen GU AMC qHTS for Zika virus inhibitors (AID 1347154); further: nearly all actives have a fitted effect of over 70% in size
# In short: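 Unlinked Zika NS2B hydrophilic domain/NS3 protease domain noncovalent complex (25 nM final) in 10 mM Tris-HCl pH 8.0, 0.01% Tween 20, with AMC peptide substrate. Fluorescence (ex 340, em 450 nm) change over 15 min, room temperature; percent inhibition fitted to 4-parameter Hill equation.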
# [2] = Primary qHTS for small molecule stabilizers of the endoplasmic reticulum resident proteome: Secreted ER Calcium Modulated Protein (SERCaMP) assay (AID 1508630)
# In short: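 GLuc-SERCaMP-expressing SH-SY5Y cells, pretreated 16 h with compound, are challenged with thapsigargin to empty ER calcium stores; after 4 h, coelenterazine is added directly to the medium and luminescence is imaged.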
# [3] = Confirmatory qHTS for small molecule stabilizers of the endoplasmic reticulum resident proteome: Secreted ER Calcium Modulated Protein (SERCaMP) assay (AID 1508628);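 further: SH-SY5Y cells given compound 16 h then thapsigargin 100 nM for 4 h; series mostly up to about 76 µM; nearly all actives have a fitted effect of over 40% in size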
# In short: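 We seeded SH-SY5Y-GLuc-SERCaMP cells, added compounds (three concentrations in the primary run, eleven up to 76.6 uM in confirmation), incubated 16 h, depleted ER calcium with thapsigargin, and read luciferase 4 h later.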
compound,measurement,setting,value
CC(O)[C@@H](N)C(=O)O (some centres not stated),Potency,[1],inactive
same,Potency,[2],inactive
CC1CCC(C(C)C)C(P(=O)(c2ccccc2)c2ccccc2)C1 (configuration not stated),Potency,[1],inactive
same,Potency,[2],inactive
Nc1c(S(=O)(=O)O)cc(Nc2cccc3ccccc23)c2c1C(=O)c1ccccc1C2=O,Potency,[1],inactive
same,Potency,[2],inactive
CCCCC/C=C\C/C=C\C/C=C\C/C=C\CCCC(=O)O[C@@H](CO)COC(=O)CCCCCCCCCCCCCCCCC,"activity change, negative = inhibition",[1],6.26% [at 6.83 µM]
same,"activity change, negative = inhibition",[2],-0.0647% [at 3.88 µM]
CCCCCCCCCCCCC/C=C/[C@@H](O)[C@H](CO)NC(=O)CCCCCCCCCCCCCCC,"activity change, negative = inhibition",[1],22% [at 6.83 µM]
same,"activity change, negative = inhibition",[2],-18.7% [at 3.88 µM]
c1ccc2[nH]c(NCCCc3cnc[nH]3)nc2c1,Potency,[1],inactive
same,Potency,[2],inactive
Cc1cc(C)c(N(Cc2ccccc2)S(=O)(=O)c2ccc(OCCNC(=O)c3cc4ccccc4o3)cc2)c(C(=O)NO)c1,Potency,[1],inactive
same,Potency,[3],inactive
Nc1nc2c(ncn2[C@@H]2O[C@H](COP(=O)(O)OP(=O)(O)O)[C@@H](O)[C@H]2O)c(=O)[nH]1,Potency,[1],inactive
same,Potency,[2],inactive
CCCCC/C=C\C/C=C\C/C=C\C/C=C\CCCC(=O)O[C@H](COCCCCCCCCCCCCCCCC)COP(=O)([O-])OCC[N+](C)(C)C,"activity change, negative = inhibition",[1],13.2% [at 6.83 µM]
same,"activity change, negative = inhibition",[2],-11.5% [at 3.88 µM]
O=c1ccn([C@@H]2O[C@H](COP(=O)(O)OP(=O)(O)OP(=O)(O)O)[C@@H](O)[C@H]2O)c(=O)[nH]1,Potency,[1],inactive
same,Potency,[2],inactive
NC(N)=NCCC[C@H](NC(=O)[C@@H](N)Cc1ccc(O)cc1)C(=O)O,"activity change, negative = inhibition",[1],2.03% [at 6.83 µM]
same,"activity change, negative = inhibition",[2],-11.6% [at 3.88 µM]
